Laboratory results reported in paper PMC5540273 (PLoS ONE, 2017).

Tests used:
Conditions in all cases: concentration: 1 μM, replicates: in singlicate; n = 1
BMX = system: BMX
BRAF = system: BRAF
BRK = system: T1, BRK
T1 construct: gene PTK6

BRSK1 = system: BRSK1
BRSK2 = system: BRSK2
BTK = system: BTK
BUB1 = system: BUB1
CAMK1B = system: CAMK1B
CAMK1D = system: CAMK1D
CAMK1G = system: CAMK1G
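Further: KINOMEscan kinase panel screen.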

SMILES | %Inh (BMX) | %Inh (BRAF) | %Inh (BRK) | %Inh (BRSK1) | %Inh (BRSK2) | %Inh (BTK) | %Inh (BUB1) | %Inh (CAMK1B) | %Inh (CAMK1D) | %Inh (CAMK1G)
N#Cc1cnc2cc(-c3cnc(CNCCN4CCOCC4)s3)ccc2c1Nc1ccc(Oc2ccccc2)cc1 [GW664114] | 62% | 0% | 0% | 0% | 44% | 93.9% | 37% | 24% | 12% | 24%
CS(=O)(=O)c1cccc(CNc2nc(Nc3ccc4c(c3)CCC(=O)N4)ncc2C(F)(F)F)c1 | 0% | 0% | 0% | 0% | 0% | 0% | 0% | 0% | 8% | 0%
CN(C)CCNS(=O)(=O)c1ccc(-c2ccnc3[nH]ccc23)cc1 [GSK977620] | 9% | 0% | 16% | 19% | 0% | 0% | 29% | 0% | 66% | 8%
CCn1cnc2c(NCc3ccccc3)ncnc21 [SKF-96418] | 0% | 9% | 0% | 0% | 0% | 0% | 50% | 0% | 1% | 0%
CN(c1ccc(NC(=O)Nc2cccc(Cl)c2)cc1)c1ccnc(N)n1.Cl [GW830707] | 0% | 0% | 8% | 0% | 12% | 0% | 30% | 15% | 5% | 0%
CN(c1ccc(F)c(NC(=O)c2cccc(OC(C)(C)C#N)c2Cl)c1)c1ccc2nc(NC(=O)C3CC3)sc2n1 | 0% | 94% | 0% | 4% | 0% | 22% | 34% | 0% | 0% | 2%
Cc1ccccc1CC(=O)N1CCc2cc(-c3cn(C)c4ncnc(N)c34)ccc21 [GSK2603346] | 2% | 0% | 71% | 0% | 0% | 0% | 10% | 0% | 13% | 19%
O=C(O)C(F)(F)F.O=c1[nH]ccc2nc(N[C@@H]3CCNC3)nc(Nc3ccc4c(c3)S(=O)(=O)CC4)c12 [GSK2181306] | 24% | 0% | 18% | 52% | 46% | 29% | 90.5% | 98.7% | 98.6% | 82%
O=C(Nc1n[nH]c2cc(-c3cccs3)ccc12)C1CC1 [SB-731284] | 11% | 68% | 0% | 54% | 30% | 54% | 0% | 0% | 6% | 0%
Cc1ccc(C)c(NC(=O)Nc2ccc(C)c(-c3ccc(C(=O)Nc4ccncc4)cc3)c2)c1 [GSK1398473] | 0% | 62% | 25% | 0% | 0% | 0% | 4% | 27% | 13% | 0%
O=C1NC(=O)C(c2ccccc2Cl)=C1Nc1cccc(Cl)c1 [SB-342409] | 19% | 0% | 22% | 0% | 0% | 0% | 22% | 3% | 21% | 18%
Cc1ccc(O)cc1Nc1ccnc2cc(-c3ccc(CN4CCCCC4)o3)ccc12 [GW557777] | 50% | 22% | 99.5% | 0% | 0% | 19% | 0% | 0% | 4% | 6%
CSc1ccc(NC2=C(c3ccc(Cl)cc3)C(=O)NC2=O)cc1 [SB-317658] | 11% | 0% | 1% | 0% | 0% | 0% | 0% | 61% | 13% | 0%
CN(C)CCOc1ccc(-c2cc(-c3ccc(Cl)c(O)c3)c(-c3ccncc3)[nH]2)cc1.Cl.Cl [SB-684387] | 27% | 96.6% | 75% | 0% | 0% | 0% | 83% | 40% | 23% | 0%
Nc1ncc(-c2cn[nH]c2)c2scc(-c3ccc4c(c3)CCN4C(=O)Cc3ccccc3)c12 [GSK2593067] | 31% | 0% | 96.1% | 0% | 0% | 0% | 11% | 0% | 11% | 19%
N#CC1(c2cccc(C(=O)Nc3cccc(Oc4ccc5nc(NC(=O)C6CC6)sc5n4)c3)c2)CC1 | 0% | 99.9% | 18% | 13% | 0% | 6% | 0% | 0% | 2% | 0%
Nc1cccc(-c2ccc3c(N)n[nH]c3c2)c1 [GSK2193613] | 5% | 0% | 8% | 58% | 51% | 0% | 21% | 21% | 25% | 4%

SMILES | %Inh (BMX) | %Inh (BRAF) | %Inh (BRK) | %Inh (BRSK1) | %Inh (BRSK2) | %Inh (BTK) | %Inh (BUB1) | %Inh (CAMK1B) | %Inh (CAMK1D) | %Inh (CAMK1G)
COC(=O)Nc1nc2cc(Oc3ccc(NC(=O)Nc4cccc(SC)c4)cc3)ccc2[nH]1.Cl [GW697999] | 0% | 83% | 15% | 3% | 10% | 2% | 44% | 0% | 7% | 0%
CCn1c(-c2nonc2N)nc2c(-c3ccccc3)ncc(OCCCN)c21.O=C(O)C(F)(F)F.O=C(O)C(F)(F)F [GSK260205] | 0% | 0% | 0% | 0% | 0% | 0% | 96.2% | 7% | 6% | 4%
CCNC(=O)/C=C/c1n[nH]c2cc(Sc3ccccc3C(=O)NC)ccc12 | 18% | 11% | 15% | 38% | 24% | 0% | 48% | 9% | 22% | 20%
Cc1nn2c(=O)cc(N3CCO[C@H](C)C3)nc2n1Cc1cccc(Cl)c1Cl [GSK2373693] | 15% | 2% | 13% | 3% | 0% | 0% | 28% | 42% | 9% | 0%
Fc1cc(Cl)ccc1Nc1ccnc2cc(-c3ccc(CN4CCSCC4)o3)ccc12 [GW560106] | 20% | 2% | 92.3% | 0% | 0% | 37% | 38% | 10% | 11% | 0%
Cn1cc(-c2ccc3c(c2)CCN3C(=O)Cc2cc(F)cc(F)c2F)c2c(N)ncnc21 [GSK2634140] | 11% | 0% | 22% | 6% | 0% | 0% | 9% | 7% | 28% | 0%
COC(=O)Nc1nc2ccc(Oc3ccc(CC(=O)Nc4cc(C(F)(F)F)ccc4F)cc3)cc2[nH]1 [GW680903] | 16% | 45% | 20% | 1% | 0% | 0% | 63% | 30% | 0% | 0%
Cn1cc(-c2cnc(N)c3c(-c4ccc5c(c4)CCN5C(=O)Cc4ccccc4)csc23)cn1 [GSK2593074] | 57% | 0% | 92.2% | 0% | 7% | 0% | 0% | 0% | 11% | 0%
COc1ccc(C)c(Nc2ccnc(Nc3ccc(-c4cnc[nH]4)cc3)n2)c1.Cl [GW784041] | 46% | 0% | 20% | 8% | 9% | 0% | 0% | 0% | 25% | 8%
CC(C)NCC(Cc1ccccc1)NC(=O)c1cc(Br)c(-c2ccnc3[nH]ccc23)s1.Cl.Cl (stereo not drawn) [GSK1383281] | 5% | 0% | 0% | 0% | 0% | 0% | 43% | 29% | 27% | 0%
COc1cccc(-c2nc(-c3ccccc3)[nH]c2-c2ccncc2)c1 [SB-610250] | 0% | 74% | 16% | 0% | 0% | 0% | 95.6% | 0% | 5% | 0%
CC(C)(C)c1ccc(C(=O)Nc2cn3cc(-n4ccnc4)ccc3n2)cc1 | 0% | 19% | 15% | 31% | 0% | 0% | 7% | 0% | 6% | 7%
Cc1cc(-c2ccnc(Nc3cccc(C#N)c3)n2)cc(C)c1O [GSK1440913] | 25% | 4% | 25% | 2% | 0% | 14% | 52% | 24% | 8% | 22%
CC(C)c1nc(-c2ccc(F)c(NS(=O)(=O)c3c(F)cccc3F)c2)c(-c2ccnc(Nc3ccc(N4CCOCC4)nc3)n2)s1 [GSK1804250] | 90% | 99.9% | 94.8% | 14% | 0% | 90% | 92.7% | 31% | 26% | 4%
COc1cccc2c(-c3ccncc3)c(-c3ccc(F)cc3)nn12 [GW468513] | 11% | 38% | 1% | 3% | 0% | 0% | 90% | 0% | 0% | 1%
Nc1ncnc2scc(-c3ccc(NC(=O)Cc4cc(F)ccc4F)cc3)c12.O=C(O)C(F)(F)F [SB-731254-M] | 0% | 4% | 6% | 2% | 38% | 0% | 0% | 0% | 11% | 15%
